An excerpt weighted towards active compounds, which were near 2.3% of everything screened.
UBC13 polyUb: blocks human UBC13 polyubiquitin chain formation; actives 0.47% (n = 330,000); inhibition, % at 20 µM; TR-FRET; in the data active = inhibition above about 45%, passing the limit was not always enough
Target sequence (P61088 whole entry, looked up): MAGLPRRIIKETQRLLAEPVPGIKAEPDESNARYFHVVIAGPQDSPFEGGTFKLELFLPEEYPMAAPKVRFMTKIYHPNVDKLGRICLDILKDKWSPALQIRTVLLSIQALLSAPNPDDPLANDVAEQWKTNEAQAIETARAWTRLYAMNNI
MEKK3 PB1 HTS: raises or lowers MEK5 binding to the human MEKK3 PB1 domain; AID 1529; actives 1.4% (n = 290,000); binding response (% of control), % at 10 µM; bead-based flow cytometry, Alexa488-MEK5 binding to MEKK3; actives lie on both sides; 0 = blocked by unlabeled MEK5, 100 = vehicle; Q99759;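 active = binding response more than 3 SD above or below the average of its plate-row segment, actives on both sides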;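 note: Alexa488 bead fluorescence after subtracting the streptavidin-only scavenger bead signal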
MEKK2 WT-MEK5: raises or lowers MEK5 binding to wildtype human MEKK2 PB1 domain; Q9Y2U5; bead flow cytometry, Alexa488-MEK5 binding to MEKK2 WT; actives lie on both sides; binding response (% of control), % at 10 µM; actives 1.1% (n = 290,000); in the data active = binding response below about 67% or above about 130%
MEKK2 mut-MEK5: signal of MEK5 binding to mutant human MEKK2 PB1 domain. bead flow cytometry, Alexa488-MEK5 binding to MEKK2 mutant. percent response, % at 10 µM. actives 0.35% (n = 290,000). AID 1530; in the data active = percent response above about 24%, passing the limit was not always enough
MEKK2wt confirm: raises or lowers MEK5 binding to wildtype human MEKK2, retest | shares compounds with MEKK3 PB1 HTS | bead flow cytometry, Alexa488-MEK5 binding to MEKK2 WT; actives lie on both sides | binding response (% of control), % at 10 µM | actives 2.4% (n = 5,900) | AID 1892; in the data active = binding response below about 16% or above about 210%; inactive = in between
MEKK2mut confirm: signal of MEK5 binding to mutant human MEKK2, retest; percent response, % at 10 µM; bead flow cytometry, Alexa488-MEK5 binding to MEKK2 mutant; actives 2% (n = 5,900); AID 1893; shares compounds with MEKK3 PB1 HTS; in the data active = percent response mostly above about 71%, no sharp cut-off; inactive = mostly below about 38%;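 note: higher means compound restores mutant binding toward wildtype level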
MEKK3-MEK5 inh: MEKK3-MEK5 PB1 inhibition, single concentration confirmation; shares compounds with MEKK3 PB1 HTS; bead flow cytometry, Alexa488-MEK5 binding to MEKK3; stronger effect = lower value; binding response (% of control), % at 10 µM; actives 1.8% (n = 5,900);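 active = binding response below 72% of control, or above a set upper limit, though filed actives all read lower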
A number is an active result; 0 = inactive; - = not tested or not shown; [ ] = dose if it differs, or a comment.

SMILES	UBC13 polyUb	MEKK3 PB1 HTS	MEKK2 WT-MEK5	MEKK2 mut-MEK5	MEKK2wt confirm	MEKK2mut confirm	MEKK3-MEK5 inh
O=C(CCCOc1ccc(Cl)cc1Cl)NN1CCOCC1	0	0	0	0	-	-	-
CCc1cc(C(=O)N2CCCc3ccccc32)sc1C	0	0	0	0	-	-	-
Cc1ccc(N(C)C(=O)C2CCCN2S(=O)(=O)c2ccc3c(c2)n(C)c(=O)c(=O)n3C)cc1 (centres undefined)	0	57[inhibitor]	0	0	0	0	0
CN1C(=O)Cc2cc(S(=O)(=O)Nc3ccc(N4CCOCC4)cc3)ccc21	0	0	0	0	-	-	-
COc1ccc2c(Cl)c(C(=O)N/N=C/c3ccc4c(c3)OCO4)sc2c1	0	0	0	0	-	-	-
COc1ccc(C2CCCN2C(=S)Nc2cccc(Cl)c2C)cc1OC (centres undefined)	0	0	0	0	-	-	-
CN(C)CCN(C)Cc1c2ccccc2c(CN(C)CCN(C)C)c2ccccc12	0	0	0	24	0	0	0
Cc1cc(C)c(NC(=O)CNC(=O)c2ccc3ncsc3c2)c(C)c1	0	-	-	-	-	-	-
CCOC(=O)c1cc(-c2ccccc2)sc1NC(=O)CCN1C(=O)c2ccccc2C1=O	0	0	32[inhibitor]	0	0	0	0
Cc1cc(N)ccc1N1CCCC1	0	71[inhibitor]	0	0	0	0	0
CCC(=O)N(Cc1c(C)nn(-c2ccccc2)c1Cl)c1ccc(Cl)cc1	0	0	0	0	-	-	-
COC(=O)CS(=O)(=O)c1cccc2cccnc12	0	3.0[inhibitor]	4.0[inhibitor]	0	0	0	0
CCOC(=O)c1cc(-c2ccccc2)sc1NC(=O)C(C)N1C(=O)c2ccccc2C1=O (centres undefined)	0	136	0	0	0	0	0
O=C(COC(=O)c1ccc(S(=O)(=O)N2CCc3ccccc3C2)cc1)NC1CCS(=O)(=O)C1 (centres undefined)	0	50.0[inhibitor]	0	0	0	0	0
COc1cc(/C=N/NC(=O)c2ccc(Cl)cc2)ccc1OCC(=O)N1CC(C)OC(C)C1 (centres undefined)	0	52[inhibitor]	0	0	0	0	0
O=C(COC(=O)c1cc([N+](=O)[O-])ccc1N1CCOCC1)NCc1ccc(Cl)cc1Cl	0	0	0	0	-	-	-
CC1CCCC(C)N1C(=O)CSc1ncccn1 (centres undefined)	0	0	0	0	-	-	-
O=C(CCS(=O)(=O)c1cccs1)N1CCN(c2ccc(F)cc2)CC1	0	122	0	0	0	0	71
O=C1c2ccccc2S(=O)(=O)N1CC(O)Cn1ccc2ccccc21 (centres undefined)	0	0	31.0	81.0	0	0	0
CN(C)CCCN(CCCNC(=O)/C=N/O)Cc1ccccc1	0	0	179	80	0	0	0
CC(C)=CCCC(C)CN1CCC(O)CC1 (centres undefined)	0	0	0	0	-	-	-
Cc1ccc(NC(=O)CCn2cnc3ccccc3c2=O)c(C)c1	0	0	0	0	-	-	-
COc1ccc(N(CC(=O)NCCc2ccc(OC)c(OC)c2)S(=O)(=O)c2ccc(OC)c(OC)c2)cc1	0	0	0	0	-	-	-
Cc1ccc(-c2nn(-c3ccccc3)cc2CNCc2ccccc2)cc1	0	0	193.0	0	0	0	0
CN(C)CCCN(C(=O)CCOc1ccccc1)c1nc2c(F)cccc2s1	-	0	146	0	0	0	0
SMILES	UBC13 polyUb	MEKK3 PB1 HTS	MEKK2 WT-MEK5	MEKK2 mut-MEK5	MEKK2wt confirm	MEKK2mut confirm	MEKK3-MEK5 inh
CS(=O)(=O)N(CC(=O)Nc1ccccc1C(=O)N1CCCC1)c1ccc2c(c1)OCO2	0	0	0	0	-	-	-
O=S(=O)(Nc1cccnc1)c1cccs1	0	41[inhibitor]	0	0	0	0	0
Cc1cccc(C)c1OCC(=O)NC1CC1	0	0	0	0	-	-	-
COC(=O)/C(=C\c1ccc2c(c1)c1ccccc1n2C)NC(=O)c1ccccc1	0	2.0[inhibitor]	2.0[inhibitor]	0	0	0	0
COc1ccc(-n2c(=S)[nH]c3cc(C(=O)NCCCN4CCOCC4)ccc3c2=O)cc1OC	0	0	0	0	-	-	-
CCN(CC)CCN(Cc1cc2cc3c(cc2[nH]c1=O)OCCO3)C(=S)NCCCN(C)C	0	0	138	0	0	0	0
O=C(Cn1cnc2ccccc21)N/N=C/c1ccc([N+](=O)[O-])cc1	0	141	0	0	0	0	0
CC1SCC(=O)N(CC(=O)Nc2ccc3c(c2)OCO3)C1=O (centres undefined)	0	0	0	0	-	-	-
O=C(CSc1n[nH]c(-c2ccccc2F)n1)Nc1cc(F)ccc1F	0	-	-	-	-	-	-
Cc1cc(Nc2cccc(F)c2)nc(NCc2ccccc2)n1	0	0	142	0	0	0	0
N=C1S/C(=C\c2ccccc2F)C(=O)N1c1ccc(F)cc1	0	0	0	0	-	-	-
COCc1c(C(=O)N2CCN(c3ccccc3C)CC2)oc2ccccc12	0	-	-	-	-	-	-
CCCNS(=O)(=O)c1ccc(OCC(=O)N2CCN(c3ccccc3)CC2)cc1	0	0	0	0	-	-	-
Cc1ccc(NCC(=O)N/N=C/c2cccc(Oc3ccccc3)c2)cc1	0	134.0	0	0	0	0	0
COc1cc(C2C(C#N)=C(N)Oc3cc(O)ccc32)cc(OC)c1OC (centres undefined)	0	10[inhibitor]	13[inhibitor]	0	0	0	0
Cc1c(/C=N/NC(=O)c2ccccc2O)c2ccccn2c1C(=O)c1ccc(F)cc1	0	142	0	0	0	0	0
CC(=O)Nc1sc(N/N=C\c2ccc(O)cc2)nc1-c1cccs1	0	0	0	0	-	-	-
Cc1csc2c(N3CCN(C(=O)NC(C)(C)C)CC3)ncnc12	0	0	0	0	-	-	-
Cc1ccccc1OCC(O)CNC1CCC(NCC(O)COc2ccccc2C)CC1 (centres undefined)	0	0	219.0	76.0	207.0	70.0	0
Cn1nc(C(C)(C)C)c([N+](=O)[O-])c1C(=O)NCCO	0	0	0	0	-	-	-
CC1CCCCC1NC(=O)CCN1C(=O)C2C3C=CC(C3)C2C1=O (centres undefined)	0	0	0	0	-	-	-
CCn1c(Cc2ccccc2)nnc1SCC(=O)Nc1ccc(OC)cc1	0	44[inhibitor]	0	0	0	0	0
O=C(CSc1nnc(-c2ccccc2F)o1)NC(=O)Cc1ccccc1	0	-	-	-	-	-	-
CCc1nnc(NS(=O)(=O)c2ccc(NCc3cc(Cl)cc(Cl)c3O)cc2)s1	0	0	0	0	-	-	-
CC(NC(=O)COC(=O)c1c[nH]c2ccccc12)c1ccccc1 (centres undefined)	0	-	-	-	-	-	-
Cc1ccc(Cn2cc(S(=O)(=O)c3ccc(Cl)cc3)c(=O)c3cc(F)ccc32)cc1	0	132.0	0	0	0	0	0

Source: PubChem BioAssay (several laboratories)
